# Measured values as given in the supplement of paper PMC6555819.
# Legend:
# Assay in all cases: PBM binding z-score (relative to random genomic background probes); higher = stronger binding; sequences stand for … in GC…GCGATTGACAGCGTAGAATGAAGG
# [1] = tested on: RARb homodimer (NR concentration 270 nM)
# Method in brief: (§1)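 Binding buffer was PBS pH 7.4 with 2% milk, 0.02% Triton X-100, 1 mM DTT, 0.2 mg/mL BSA and 0.4 mg/ml salmon testes DNA. In it, ligand-free nuclear receptor dimers were incubated 1 h on custom Agilent 4×180K protein-binding microarrays carrying double-stranded probes. Antibodies against each partner (one per run) detected binding, and z-scores were calculated against random background probes after regression normalization of scanned fluorescence.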
# [2] = tested on: RARg:RXRa (NR concentration 270 nM, RXRa partner concentration 90 nM)
# Method in brief: as §1
# [3] = tested on: RARg homodimer (NR concentration 270 nM)
# Method in brief: as §1
# [4] = tested on: RXRa DBDmut IVT, anti-RXR (DBD mutation: RXRa K156A/R161A, NR concentration 90 nM)
# Method in brief: as §1
# [5] = tested on: RXRa homodimer (NR concentration 180 nM)
# Method in brief: as §1
# [6] = tested on: THRa:RXRa (NR concentration 90 nM, RXRa partner concentration 90 nM)
# Method in brief: as §1
# [7] = tested on: THRa homodimer (NR concentration 90 nM)
# Method in brief: as §1
# [8] = tested on: VDR:RXRa (NR concentration 270 nM, RXRa partner concentration 90 nM)
# Method in brief: as §1
# [9] = tested on: VDR homodimer (NR concentration 270 nM)
# Method in brief: as §1
Sequence,PBM binding z-score [1],PBM binding z-score [2],PBM binding z-score [3],PBM binding z-score [4],PBM binding z-score [5],PBM binding z-score [6],PBM binding z-score [7],PBM binding z-score [8],PBM binding z-score [9]
CGTCCAAGGTCATAGGACGTCAGTGAAGACAGAT,3.37,5.58,5.4,3.74,5.36,3.83,2.24,4.13,3.01
AGTCAAAGTTCAGGACGAGGTAACGTATAGCACG,3.26,4.94,4.94,3.22,3.15,3.88,1.73,3.14,2.37
GCATATAGGTAATACAAGGCGAAAGTCCGATTGT,-0.287,0.107,0.326,0.52,0.182,2.28,-0.176,-0.126,-0.0927
CCGATTAGTTGACCATAAGGGCAACCGAAGCTCG,2.01,0.824,0.774,0.777,0.56,1.7,0.965,0.252,0.334
TCTAGCAGGCCAGAGGGTCACTCCAGAGGTACGG,2.59,2.1,1.86,-0.234,1.97,1.38,-0.258,0.993,0.403
GCAGACAGGTGAAACGCAGGTAACTGAGGGTGGC,0.0628,0.86,0.142,-0.51,0.568,1.06,-0.377,-0.361,-0.727
TCTTGTAGATCACCAGGTTAAGAAAGCTGGCCAA,0.501,0.343,-0.0575,1.03,1.06,1.06,0.422,0.86,0.245
ATCTCTAGGAAACCAAGTTCAGTGAATGCCGAAC,1.32,0.329,0.454,0.614,0.323,0.46,0.191,1.49,2.72
TGTCAAATTTCAAAGGTAACGTAAGTATCCACAC,0.519,0.768,0.628,-0.231,0.652,1.27,-0.123,0.605,-0.127
GCGACTGAGGCAAAGCAGGTTACCATAAGGTTGG,0.0198,0.00383,-0.272,-0.374,0.123,1.54,-0.231,-0.292,-0.64
CATCCAAGGTCATAGGAGGTCAGTGAAGACAGAT,5.07,7.02,7.22,3.91,7.03,5.14,3.35,6.74,5.28
CCGACTAGGTTATGGGGCATTCAGGCAACGGTGA,1.03,0.358,0.34,-0.142,0.666,0.586,0.24,-0.337,0.126
ATATGTGGGTTAGCTGGGGTCATTCAGACTAGGC,3.54,3.97,2.93,2.16,5.59,5,3.84,5.99,5.73
ATATGTAGGTTAGCTGGGGGCATTCAGACTAGGC,2.15,2.32,2.43,1.71,1.67,4.62,1.84,4.08,2.94
CAGACTGGGGCAAAGGTTACCATACTCAGTACGA,2.35,3.54,2.64,0.804,3.83,1.97,0.0193,1.93,0.311
CGTCCAAGGTCAAGGTCAGTGAGAGAGACTCGAA,5.4,6.7,7.4,3.75,6.25,4.31,3.35,4.84,3.5
